The source of these data is PubChem BioAssay (NCI).

Test systems include HCT-15 colon; HT29 colon; SNB-75 CNS; SNB-19 CNS; U251 CNS; PC-3 prostate; SK-MEL-5 melanoma; UACC-62 melanoma; LOX IMVI melanoma; SK-MEL-28 melanoma; SK-MEL-2 melanoma; EKVX NSCLC; SN12C renal; UO-31 renal; TK-10 renal; ACHN renal; CAKI-1 renal; A498 renal; CCRF-CEM leukemia; MOLT-4 leukemia.
Assay in all cases: NCI-60 one-dose screen, 48 h (100 = growth as untreated, 0 = no growth, -100 = all killed)
Holding throughout (settings): 10 µM unless noted

The panel holds about 83,000 compounds, 20% with a hit somewhere; the sample as a whole holds those more often.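 Values shown are percent growth following 48 h exposure of cells in 96-well plates to a single concentration of compound; below 10 was considered active.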 Unmarked numbers belong to inactive results. Calls of active or inactive are those of the source.

Turning to `CSc1nc(-c2cc3ccccc3o2)cc(-c2ccc(Cl)cc2)c1C#N`, the growth was 31.1% in the test on HCT-15 colon; -50.6% (active) in the test on HT29 colon; -36% (active) in the test on SNB-75 CNS; 55.1% in the test on SNB-19 CNS; 6.2% (active) in the test on U251 CNS; 22.2% in the test with PC-3 prostate. In addition, the growth in the test with SK-MEL-5 melanoma was 55.3%; in the test with UACC-62 melanoma, -17.1% (active); in the test with LOX IMVI melanoma, 16.8%; with SK-MEL-28 melanoma it was 65.2%; in the test with SK-MEL-2 melanoma, 23.8%; in the test with EKVX NSCLC, 73.7%. Moreover, the growth in the test on SN12C renal was 36.8%; in the test with UO-31 renal it was -18.2% (active); in the test on TK-10 renal, 54.7%; in the test on ACHN renal it was -63% (active); with CAKI-1 renal it was 48%; in the test on A498 renal, 81.9%. For the same compound, the growth is 86.8% with CCRF-CEM leukemia and 94.5% in the test with MOLT-4 leukemia.
As to `OC1CC2c3ccccc3C1c1ccccc12` (stereo not given), the growth was 106% in the test on HCT-15 colon; 110% in the test with HT29 colon; 90.5% in the test on SNB-75 CNS; 117% in the test on SNB-19 CNS; 95.8% in the test on U251 CNS; 100% in the test on PC-3 prostate. Also, the growth in the test on SK-MEL-5 melanoma is 106%; with UACC-62 melanoma, 103%; in the test on LOX IMVI melanoma, 97.3%; in the test on SK-MEL-28 melanoma it was 112%; in the test on SK-MEL-2 melanoma it was 117%; with EKVX NSCLC, 108%. The growth in the test on SN12C renal is 106%; in the test with UO-31 renal it was 95.7%; in the test on TK-10 renal it was 96.9%; in the test with ACHN renal, 111%; in the test on CAKI-1 renal, 94.5%; in the test with A498 renal it was 125%. The growth in the test on CCRF-CEM leukemia was 104%; with MOLT-4 leukemia, 106%.
In the case of `Cc1cc(C(=O)O)c(N)c(C)n1`, the growth in the test with HCT-15 colon was 100%; with HT29 colon, 112%; in the test with SNB-75 CNS, 89.4%; in the test with SNB-19 CNS it was 110%; with U251 CNS, 104%; with PC-3 prostate, 96.4%. The growth in the test with SK-MEL-5 melanoma was 115%; in the test on UACC-62 melanoma, 96.6%; in the test on LOX IMVI melanoma, 94.7%; with SK-MEL-28 melanoma, 117%; with SK-MEL-2 melanoma, 119%; in the test on EKVX NSCLC, 95.4%. In addition, the growth with SN12C renal is 106%; in the test on UO-31 renal, 83.4%; in the test with TK-10 renal, 101%; in the test on ACHN renal, 109%; in the test on CAKI-1 renal, 92.3%; with A498 renal it was 101%. In addition, the values for the growth in the test on CCRF-CEM leukemia and with MOLT-4 leukemia were 107% and 101%, respectively.
Take `CN(C)C/C=C/C(=O)Nc1cc2c(Nc3cccc(Cl)c3F)ncnc2cc1OCCOC(F)F`: the growth in the test with HCT-15 colon was 21.8%; in the test with HT29 colon, 18.2%; with SNB-75 CNS, 1.35% (active); with SNB-19 CNS, 57.1%; in the test with U251 CNS it was 50.3%; with PC-3 prostate it was 40.2%. The growth with SK-MEL-5 melanoma is 73.4%; with UACC-62 melanoma, 53.5%; in the test with LOX IMVI melanoma, 43.9%; with SK-MEL-28 melanoma it was 78.2%; in the test with SK-MEL-2 melanoma it was 70.1%; in the test with EKVX NSCLC, 19.2%. In addition, the growth is 12.6% with SN12C renal; 16.1% in the test on UO-31 renal; 22.4% in the test with TK-10 renal; 4.97% (active) in the test with ACHN renal; 10.1% with CAKI-1 renal; -14.5% (active) in the test with A498 renal. Also, the growth with CCRF-CEM leukemia was 63.1%; with MOLT-4 leukemia it was 38.6%.
Take `ClC1=C(Cl)C(Cl)=C(Cl)C1=Cc1ccc(Cl)cc1Cl`: the growth in the test with HCT-15 colon is -56.5% (active); with HT29 colon it was 10.1%; with SNB-75 CNS it was -45.6% (active); in the test with SNB-19 CNS, -6.26% (active); with U251 CNS, -75.1% (active); in the test with PC-3 prostate, -16.5% (active). The growth in the test on SK-MEL-5 melanoma is -88.1% (active); in the test on UACC-62 melanoma it was -29% (active); with LOX IMVI melanoma it was -95% (active); in the test on SK-MEL-28 melanoma it was -28.5% (active); in the test with SK-MEL-2 melanoma it was -2.84% (active); in the test on EKVX NSCLC it was -19.8% (active). In addition, the growth in the test with SN12C renal was -31.1% (active); with UO-31 renal, -81.8% (active); in the test with TK-10 renal it was -5.11% (active); in the test with ACHN renal, -75.7% (active); in the test with CAKI-1 renal it was -41.2% (active); with A498 renal, -89.6% (active). For the same compound, the growth in the test on CCRF-CEM leukemia was 3.34% (active); in the test with MOLT-4 leukemia, 4.59% (active).
With `CC1CCc2c(sc(NC(=O)CSc3nnc4ccccn34)c2C(N)=O)C1` (stereo not given), the growth in the test on HCT-15 colon was 106%; with HT29 colon it was 117%; in the test on SNB-75 CNS it was 104%; in the test with SNB-19 CNS, 115%; in the test on U251 CNS, 108%; with PC-3 prostate, 106%. Further, the growth in the test with SK-MEL-5 melanoma is 99.3%; with UACC-62 melanoma, 101%; in the test with LOX IMVI melanoma, 90.5%; with SK-MEL-28 melanoma it was 137%; in the test with SK-MEL-2 melanoma it was 48.4%; in the test with EKVX NSCLC it was 150%. For the same compound, the growth was 102% with SN12C renal; 110% with UO-31 renal; 179% in the test with TK-10 renal; 96.7% in the test with ACHN renal; 95.7% with CAKI-1 renal; 133% in the test on A498 renal. Moreover, the growth in the test with CCRF-CEM leukemia is 101%; in the test on MOLT-4 leukemia, 108%.
As for `COC(=O)c1ccc2nc(-c3cc4ccccc4n3C)n(CCCCOc3cc4c(cc3OC)C(=O)N3CCC[C@H]3C=N4)c2c1`, the growth with HCT-15 colon is -19% (active); with HT29 colon, -53.7% (active); with SNB-75 CNS it was -79.5% (active); with SNB-19 CNS, 11.3%; with U251 CNS it was 1.02% (active); with PC-3 prostate it was -6.81% (active). Moreover, the growth is -75.6% (active) in the test on SK-MEL-5 melanoma; -95.9% (active) in the test with UACC-62 melanoma; -54.7% (active) in the test on LOX IMVI melanoma; -57.1% (active) in the test on SK-MEL-28 melanoma; -40.3% (active) with SK-MEL-2 melanoma; 10.8% with EKVX NSCLC. In addition, the growth with SN12C renal is 3.64% (active); in the test with UO-31 renal, -57.3% (active); with TK-10 renal it was -17.7% (active); in the test on ACHN renal, -5.96% (active); with CAKI-1 renal, -20.7% (active); in the test on A498 renal it was -60.3% (active). In addition, the growth in the test on CCRF-CEM leukemia was -35.1% (active); in the test on MOLT-4 leukemia, 3.44% (active).
For `Nc1cc2c(cc1N)-c1cc(N)c(N)cc1C2`, the growth with HCT-15 colon is 97.4%; in the test on HT29 colon, 107%; in the test with SNB-75 CNS it was 79.9%; with SNB-19 CNS, 107%; with U251 CNS, 99.1%; in the test with PC-3 prostate, 80.5%. Besides, the growth in the test on SK-MEL-5 melanoma was 101%; in the test on UACC-62 melanoma it was 99.9%; with LOX IMVI melanoma, 94%; in the test with SK-MEL-28 melanoma, 115%; in the test on SK-MEL-2 melanoma, 111%; in the test on EKVX NSCLC, 89.2%. Besides, the growth in the test on SN12C renal was 94.9%; with UO-31 renal it was 53.9%; with TK-10 renal it was 110%; with ACHN renal it was 96%; in the test with CAKI-1 renal it was 93.8%; with A498 renal, 63.5%. Moreover, the growth with CCRF-CEM leukemia is 88.2%; in the test with MOLT-4 leukemia it was 92.3%.
